# Measurements: the supplement of paper PMC6555819
# Test system: RARa homodimer (NR concentration 270 nM)
# Assay: PBM binding z-score (relative to random genomic background probes); higher = stronger binding; sequences stand for … in GC…GCGATTGACAGCGTAGAATGAAGG
# Procedure, shortened: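 Ligand-free nuclear receptor dimers were applied to custom Agilent 4×180K protein-binding microarrays whose double-stranded probes carried direct-repeat seeds, single-nucleotide variants, half-site ablations and random human genomic background sequences in 34-nt variable regions. Incubation lasted 1 h. Binding z-scores were computed against the random background probes from regression-normalized fluorescence.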
row,Sequence,PBM binding z-score
1,CCAGACAGGTGAGAAGGGAACTCAGCCTCGATTA,0.727
2,ACTCGGAGGACAAAGGTCTGAGCTACGCCAGTGA,-0.889
3,ACCTCTAGGTAACCAAGTTCAGTGAATGCCGAAC,-0.355
4,AATACAGGGTCATCGTAGGCCGGAGTACGCACAG,0.979
5,CCACCAAGGTGAACAAGGTCGTTGATTACTATTC,0.52
6,CCGAGTAGGTTATGGCGCATTCAGGCAACGGTGA,0.249
7,ACTTACGGGTCAACGAGGGTATAGCACGCGTATA,0.643
8,CGTCCAAGGTCAGAGAGGTCAGTCAATGCCGAGT,1.78
9,CAAACTAGGTCAAGAGGTTAAAGTCCGCTTCCCG,1.25
10,TCTAGCAGGCCAGAGAGTCACTCAAGAGGTACGG,-0.925
11,TCTTTTAGATCAAAGGTTAAGAAAGCCGAAGCCT,0.435
12,CAAACTTGGTCAAGGTCAAAGTCGGTTTGTGCCA,0.201
13,GCGACTGTGGCATCAGCAGGTTACCATAACTTAA,-0.798
14,ATCGAAAGGTCGAGGAGAGTATAGAGAAAGGGAA,0.436
15,CATACAGGGTCAGCTAGGCCACAGTAGGGACGGC,0.445
16,TCATATAGGAAAATGCTAGGTGAAAGTCCGATCT,1.22
17,CCTCGGAGGACAGAACGTCAGAGCTGTCCGCTTT,-0.587
18,CCGACTGGGGCATAAGGTTACCATGAGCCAGCCC,0.564
19,TCTTGTAGATCAAGCAGGTTTAGAAAGCCTGAGT,-0.252
20,GGAACGAGGGCAAGTTGATGGCAGAGTTTGATGG,-0.279

row,Sequence,PBM binding z-score
1,CCTCGGAGGACAACAGGTGGTCAGAGCTGCCAGA,-0.066
2,TCGAGTAGGTTCCCAATGGGGCATTCAGCTTTCT,-1.9
3,TCGAATAGGTTAGTCGGGGCATTCAGCCAACATA,-0.516
4,TCGAGTAGGTTACCAATGGGGTATTCAGCTTTCT,-0.642
5,CAAACTAGTTCAAGGTCAAAGTCGGTTTGTGCCA,0.936
6,CGAACTAGGTCATCCAGGACAGCGAATACATTGA,-0.0811
7,ATACCAAAGTGATCGTGAGGTCGTTGATACTAAC,0.386
8,ACCTCTAGGTAAGACTCAGTTCAGTGAAGAACGC,-0.37
9,TCATATAGGTAAAATGTGAAAGTCGGTGTGGTAA,0.307
10,CCGACTGGGGCAGAAAGGTTACCATCCCATCCGG,-0.144
11,TGGAGTAGGTTAGGGGCATTCAGAATGGCGTCGA,0.935
12,CCTACTGGGCCAAAGTCATTGATCAGTCAAAGCA,-1.15
13,ATTCGGAGGACAAAGGTCAGAGCTACGCCAGTGA,0.808
14,ATACCAAGGTGATCGTGAGGTCGTTGAGACTAAC,0.197
15,GCTAGCAGGCCAGTTGGGTCACTCAATGACGGGC,-0.946
16,CCTACTGGGCCCAAAAGGTCATTGATGCCGATAA,1.46
17,AGAACGAGGGCACGATGAGTTGATAGCAGAGTAG,-0.256
18,TCATATAAGTAATACAGGTGAAAGTCGGCATCTA,1.95
19,ATCGAAATGTCGACGAGGTGAGTATACACCGTTT,-0.025
20,TCTCGGAGGACACGAAAGGTCAGAGCTCGACATC,1.9
